“And” between values parts separate entries of the source, which are not always exact repeats. Identical values can stand only once. Inconclusive results are not listed. Some compounds were tested as several samples or in several runs, with calls that do not always agree. The source made the active and inactive calls. Calls come from the whole dose curve; as a rule, active = well fitted inhibition curve with a large enough effect; inconclusive = small, poorly fitted or top-dose-only effect; inactive = flat fitted curve, though single readings scatter.
% is set by controls: 0 for no effect and ±100 for the full control effect.

A short description of this test: Drug repurposing screens with cells derived from glioblastoma tumor samples (AID 1345199). Note: nearly all actives have a fitted effect of over 40% in size. To be noted: GBM patient neurospheres viability, ATP luminescence, 48 h; at 46.1 µM (top of the series); tumour line C. The gist of the method:
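Four patient lines of CD133+ GBM neurospheres were screened at several concentrations; hits were retested in those lines plus three slower-growing GBM lines, using 48-hour treatment and ATP-based viability.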
`C[N+](C)(C)CCOP(=O)(O)OP(=O)([O-])OC[C@H]1O[C@@H](n2ccc(N)nc2=O)[C@H](O)[C@@H]1O`: the activity, negative = cell killing was -5.84% (inactive) and 8.06% (inactive).
As for `CCCCC[C@H](O)/C=C/[C@@H]1[C@@H](C/C=C\CCCC(=O)O)[C@@H](O)C[C@H]1O`, the activity, negative = cell killing was -1.95% (inactive).
In the case of `CC(C)Cc1ccc([C@H](C)C(=O)O)cc1` it was 8.55% (inactive); in that of `CO/N=C(\C(=O)N[C@@H]1C(=O)N2C(C(=O)O)=C(COC(C)=O)CS[C@H]12)c1csc(N)n1` (stereo in doubt), -2.27% (inactive).
As for `O=C(O)COc1ccc(C(=O)c2cccs2)c(Cl)c1Cl`, the activity, negative = cell killing was -20.3% (inactive) and -8.25% (inactive).
In the case of `C=CC(N)CCC(=O)O` (stereo not drawn) it was -7.65% (inactive); in that of `CCCCCC[C@@H](O)C/C=C\CCCCCCCC(=O)O`, -19.3% (inactive) and -4.11% (inactive).
In the case of `C=C(Nc1ccc(OCC)cc1)Nc1ccc(OCC)cc1` it was -12.9% (inactive); in that of `C#C[C@]1(O)CC[C@H]2[C@@H]3CCc4cc(O)ccc4[C@H]3CC[C@@]21C`, 2.3% (inactive).
In the case of `CC[C@H]1OC(=O)[C@H](C)C(=O)[C@H](C)[C@@H](O[C@@H]2O[C@H](C)C[C@H](N(C)C)[C@H]2O)[C@](C)(OC)C[C@@H](C)C(=O)[C@H](C)[C@H]2N(CCCCn3cnc(-c4cccnc4)c3)C(=O)O[C@]12C` it was 5.5% (inactive); in that of `CN1[C@@H](CC(=O)c2ccccc2)CCC[C@H]1C[C@H](O)c1ccccc1`, 11.9% (inactive).
Turning to `CC1(C)C[C@@H]1C(=O)N/C(=C\CCCCSC[C@H](N)C(=O)O)C(=O)O`, the activity, negative = cell killing is -10.6% (inactive) and -17.9% (inactive).
In the case of `O=C(O)[C@H](O)[C@@H](O)[C@H](O)[C@H](O)CO` it was 0.0662% (inactive) and -1.71% (inactive).
In the case of `CC[C@H]1OC(=O)[C@H](C)[C@@H](O[C@H]2C[C@@](C)(OC)[C@@H](O)[C@H](C)O2)[C@H](C)[C@@H](O[C@@H]2O[C@H](C)C[C@H](N(C)C)[C@H]2O)[C@](C)(O)C[C@@H](C)C(=O)[C@H](C)[C@@H](O)[C@]1(C)O` it was -1.15% (inactive) and -24.2% (inactive); in that of `C[S+](CC[C@H](N)C(=O)O)C[C@H]1O[C@@H](n2cnc3c(N)ncnc32)[C@H](O)[C@@H]1O` (stereo partly drawn), -29.2% (inactive) and -23.1% (inactive).
For `O=C(O)/C=C/C(O)c1ccc(Cl)cc1` (stereo not drawn), the activity, negative = cell killing is 1.95% (inactive).
In the case of `C=CCN1C(=O)C(CC(C)C)NC1=S` (stereo not drawn) it was -6.48% (inactive) and -20.2% (inactive).
Consider `COc1cc(/C=C/C(=O)CC(=O)/C=C/c2ccc(O)c(OC)c2)ccc1O`, for which the activity, negative = cell killing is -20.1% (inactive).
